Holding throughout (experiment): NCI-60 one-dose screen, 48 h (100 = growth as untreated, 0 = no growth, -100 = all killed)
In one experiment the test system is MOLT-4 leukemia. Particulars: 10 µM.
In the next experiment the test system is RPMI-8226 leukemia. Conditions: 10 µM.
Another experiment relates to OVCAR-8 ovarian. Particulars: 10 µM.
The next experiment deals with OVCAR-5 ovarian. Particulars: 10 µM.
The next experiment has as its system OVCAR-4 ovarian. Conditions: 10 µM.
In another experiment the test system is SK-OV-3 ovarian. Conditions: 10 µM.
The test system of a further experiment is IGROV1 ovarian. Conditions: 10 µM.
The next experiment has as its system OVCAR-3 ovarian. Conditions: 10 µM.
The next experiment deals with HS 578T breast. Conditions: 10 µM.
The subject of another experiment is NCI/ADR-RES ovarian. Particulars: 10 µM.
For another experiment, the system named is T-47D breast. Conditions: 10 µM.
The next experiment deals with MDA-MB-435 melanoma. Particulars: 10 µM.
A further experiment deals with SW-620 colon. Conditions: 10 µM.
The next experiment deals with HCT-116 colon. Particulars: 10 µM.
Another experiment deals with HCC-2998 colon. Particulars: 10 µM.
A further experiment deals with KM12 colon. Conditions: 10 µM.
The next experiment deals with SR leukemia. Particulars: 10 µM.
For the next experiment, the system named is BT-549 breast. Particulars: 10 µM.
The subject of the next experiment is MCF7 breast. Conditions: 10 µM unless noted.

Structures are written as SMILES. Several values for one entry are separate records, joined by “and”; a condition that tells them apart may be missing. Equal values may be shown once. About 83,000 compounds went through this panel and 20% of them were active in at least one assay; those are over-represented in the sample as a whole.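 Note: values are percent growth. 100 is the growth of untreated cells, values between 100 and 0 indicate rising inhibition; between -100 and 0 indicates cell death.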 Activity calls are given as the source filed them. How the source made its calls: active means growth percent below 10; inactive means the rest.

In the case of `Cc1cc(C(C)(C)c2ccc(O)c(C)c2)ccc1O`, the growth in the experiment on MOLT-4 leukemia was 78.9% (inactive); in the experiment with RPMI-8226 leukemia it was 93.6% (inactive); in the experiment on OVCAR-8 ovarian it was 81.8% (inactive); with OVCAR-5 ovarian, 88.1% (inactive); in the experiment on OVCAR-4 ovarian, 83.9% (inactive); in the experiment on SK-OV-3 ovarian it was 102% (inactive). The growth is 106% (inactive) in the experiment on IGROV1 ovarian; 85.9% (inactive) with OVCAR-3 ovarian; 89.2% (inactive) in the experiment with HS 578T breast; 88.1% (inactive) with NCI/ADR-RES ovarian; 81.3% (inactive) with T-47D breast; 80.4% (inactive) with MDA-MB-435 melanoma. The growth was 97.2% (inactive) in the experiment with SW-620 colon, 86.4% (inactive) in the experiment on HCT-116 colon, 104% (inactive) in the experiment with HCC-2998 colon and 92.3% (inactive) in the experiment on KM12 colon.

For the compound `COC(=O)C1C(O)C(C)C(O)C(C)/C=C\C=C(C)C(=O)Nc2c(C)c(OC(C)=O)c3c(c2O)C(=O)C(C)=C2OCOC(=C23)C(C)=CC(C)(O)C(O)C(C)C1O` (stereo not given), the growth in the experiment with MOLT-4 leukemia is 51.9% (inactive); with SR leukemia, 49.3% (inactive); with OVCAR-5 ovarian, 77% (inactive); with OVCAR-4 ovarian, 79.4% (inactive); in the experiment with SK-OV-3 ovarian it was 108% (inactive); in the experiment with IGROV1 ovarian it was 58.7% (inactive). In addition, the growth is 105% (inactive) in the experiment on OVCAR-3 ovarian; 81.7% (inactive) in the experiment on HS 578T breast; 105% (inactive) in the experiment on NCI/ADR-RES ovarian; 100% (inactive) with T-47D breast; 121% (inactive) in the experiment on BT-549 breast; 100% (inactive) in the experiment on MDA-MB-435 melanoma. Also, the growth in the experiment on SW-620 colon is 94.2% (inactive); in the experiment with HCT-116 colon it was 99.9% (inactive); in the experiment on HCC-2998 colon, 91.6% (inactive); in the experiment on KM12 colon it was 102% (inactive).

Regarding `COc1ccc(/C=C(\C)[N+](=O)[O-])cc1OC`, the growth in the experiment with MOLT-4 leukemia was -25% (active); with RPMI-8226 leukemia, -20.2% (active); in the experiment on OVCAR-8 ovarian, -27.8% (active); in the experiment on OVCAR-5 ovarian, 67.8% (inactive); in the experiment on OVCAR-4 ovarian it was 17.2% (inactive); in the experiment with SK-OV-3 ovarian, 104% (inactive). Further, the growth with IGROV1 ovarian is -18.5% (active); in the experiment on OVCAR-3 ovarian, -76.3% (active); in the experiment on HS 578T breast, 65.7% (inactive); with NCI/ADR-RES ovarian, 90.5% (inactive); in the experiment on T-47D breast, -21.6% (active); in the experiment on MDA-MB-435 melanoma it was -59.1% (active). For the same compound, the growth is -42.4% (active) in the experiment with SW-620 colon; -34.6% (active) in the experiment on MCF7 breast; -28.9% (active) in the experiment with HCT-116 colon; 94.3% (inactive) in the experiment on HCC-2998 colon; 54.6% (inactive) with KM12 colon.

As for `O=[N+]([O-])/C=C/c1ccc([N+](=O)[O-])cc1`, the growth in the experiment with MOLT-4 leukemia is 47% (inactive) and 47.8% (inactive); in the experiment with RPMI-8226 leukemia, -51.5% (active) and 17.3% (inactive); with OVCAR-8 ovarian, 28% (inactive) and 92% (inactive); in the experiment with OVCAR-5 ovarian it was 71.7% (inactive) and 125% (inactive); in the experiment on OVCAR-4 ovarian, 85.6% (inactive) and 86.6% (inactive); with SK-OV-3 ovarian, 92.6% (inactive) and 110% (inactive). Further, the growth is -20.2% (active) and 66.6% (inactive) with IGROV1 ovarian; -98.4% (active) and 36.6% (inactive) in the experiment with OVCAR-3 ovarian; -2.35% (active) and 93.8% (inactive) in the experiment with HS 578T breast; 78.7% (inactive) and 85.8% (inactive) in the experiment on NCI/ADR-RES ovarian; 48.7% (inactive) and 57.1% (inactive) in the experiment with T-47D breast; -75.2% (active) and 88.7% (inactive) in the experiment with BT-549 breast. Also, the growth in the experiment with MDA-MB-435 melanoma is -48.9% (active) and 81.1% (inactive); with SW-620 colon it was -72.6% (active) and 12.2% (inactive); in the experiment with MCF7 breast it was -14.5% (active) and 23.1% (inactive); in the experiment on HCT-116 colon, -93% (active) and 48.4% (inactive); in the experiment on HCC-2998 colon it was -91% (active) and 98.9% (inactive); with KM12 colon, -54.2% (active) and 99.7% (inactive).

`C#CC1(O)CCC(C(C)(C)C)CC1` (stereo not given): the growth in the experiment on MOLT-4 leukemia is 114% (inactive); with SR leukemia, 113% (inactive); in the experiment with OVCAR-8 ovarian, 95.5% (inactive); with OVCAR-5 ovarian, 105% (inactive); in the experiment with OVCAR-4 ovarian, 116% (inactive); in the experiment on SK-OV-3 ovarian, 119% (inactive). For the same compound, the growth was 103% (inactive) in the experiment with OVCAR-3 ovarian; 106% (inactive) with NCI/ADR-RES ovarian; 111% (inactive) in the experiment on T-47D breast; 89.8% (inactive) in the experiment with MDA-MB-435 melanoma; 106% (inactive) in the experiment on SW-620 colon; 99% (inactive) with MCF7 breast. In addition, the growth was 108% (inactive) in the experiment on HCT-116 colon and 100% (inactive) with KM12 colon.

As for `O=C1C=Cc2ccccc2C1=O`, the growth was 95.2% (inactive) in the experiment on MOLT-4 leukemia; 93.6% (inactive) in the experiment on RPMI-8226 leukemia; 87.9% (inactive) in the experiment on OVCAR-8 ovarian; 120% (inactive) in the experiment with OVCAR-5 ovarian; 71.9% (inactive) with SK-OV-3 ovarian; 77.7% (inactive) in the experiment on IGROV1 ovarian. Besides, the growth in the experiment on OVCAR-3 ovarian is 96.9% (inactive); with HS 578T breast it was 90.9% (inactive); with NCI/ADR-RES ovarian, 93.8% (inactive); with T-47D breast, 97.2% (inactive); with MDA-MB-435 melanoma, 5.35% (active); with SW-620 colon, 50.5% (inactive). Also, the growth in the experiment with MCF7 breast was 66.1% (inactive); in the experiment on HCT-116 colon it was 87.7% (inactive); in the experiment with HCC-2998 colon it was 112% (inactive); in the experiment on KM12 colon, 110% (inactive).

`COc1cc(/C=C/[N+](=O)[O-])cc(OC)c1OC`: the growth is 8.23% (active) with MOLT-4 leukemia; -27.6% (active) in the experiment on RPMI-8226 leukemia; 1.78% (active) in the experiment on OVCAR-8 ovarian; 23% (inactive) with OVCAR-5 ovarian; 34.2% (inactive) with OVCAR-4 ovarian; 89.9% (inactive) in the experiment on SK-OV-3 ovarian. Further, the growth with IGROV1 ovarian is -22% (active); in the experiment on OVCAR-3 ovarian, -30.9% (active); in the experiment with HS 578T breast it was 8.36% (active); in the experiment on NCI/ADR-RES ovarian, 27.3% (inactive); in the experiment on T-47D breast, 13.1% (inactive); in the experiment with MDA-MB-435 melanoma it was -22.4% (active). Besides, the growth in the experiment with SW-620 colon was -50.5% (active); in the experiment on HCT-116 colon, -19.2% (active); in the experiment on HCC-2998 colon, -19.9% (active); with KM12 colon, 18.2% (inactive).

`CC(C)c1cc([N+](=O)[O-])cc([N+](=O)[O-])c1O`: the growth in the experiment with MOLT-4 leukemia was 98.2% (inactive); in the experiment on RPMI-8226 leukemia, 116% (inactive); in the experiment on OVCAR-8 ovarian, 104% (inactive); in the experiment on OVCAR-5 ovarian it was 107% (inactive); in the experiment on OVCAR-4 ovarian it was 115% (inactive); in the experiment on SK-OV-3 ovarian, 100% (inactive). For the same compound, the growth in the experiment on IGROV1 ovarian was 111% (inactive); with OVCAR-3 ovarian, 105% (inactive); in the experiment with HS 578T breast it was 101% (inactive); in the experiment with NCI/ADR-RES ovarian, 97.3% (inactive); in the experiment with T-47D breast it was 97.3% (inactive); in the experiment on BT-549 breast, 96.4% (inactive). Further, the growth is 108% (inactive) in the experiment with MDA-MB-435 melanoma; 100% (inactive) in the experiment with SW-620 colon; 103% (inactive) in the experiment on HCT-116 colon; 87.4% (inactive) in the experiment with HCC-2998 colon; 88.1% (inactive) in the experiment on KM12 colon.

Source of the values: PubChem BioAssay (NCI).
